Data published in PubChem BioAssay (NCI).
Compounds without any hit were thinned out: in the full panel of roughly 83,000, 20% have a hit.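 Treatment: one concentration, 48 hours, 96-well format. Scoring: percent growth, with anything below 10 considered active.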 Unmarked numbers belong to inactive results. Active and inactive are the calls of the source.

What follows are compounds tested on HS 578T breast (assay: NCI-60 one-dose screen, 48 h (100 = growth as untreated, 0 = no growth, -100 = all killed)). Settings: 10 µM unless noted.

Structure (SMILES)	growth
COc1cccc(-c2nc3sccn3c2-c2ccnc(NCCCNS(=O)(=O)c3c(Cl)cccc3Cl)c2)c1	76.1%
CC1=NN(c2nc(-c3ccc(Cl)cc3)c(C#N)c(N3CCOCC3)n2)C(=O)C1	54.6%
Cc1nc2c3c(-c4ccccc4)c(-c4ccccc4)oc3ncn2n1	95.8%
C=CC(=O)Nc1cccc(-c2nc(SC)nc(NCc3ccccc3)c2C#N)c1	51.8%
N#Cc1c(N)n(CCNC(=O)c2ccccc2)c2nc3ccccc3nc12	179%
C=C(C)[C@@H]1CC[C@]2(C(=O)OC)CC[C@]3(C)[C@H](CC[C@@H]4[C@@]5(C)C/C(=C/c6cccc(I)c6)C(=O)C(C)(C)[C@@H]5CC[C@]43C)[C@@H]12	88%
Cc1c(/C=C/[N+](=O)[O-])ccc2c1[nH]c1ccccc12	104%
COc1cc(/C=C/c2cc(O)c3cc(C(C)=O)c(=O)oc3c2)cc2c1O[C@]1(C)CC[C@@H](O)C(C)(C)[C@H]1C2	2.8% (active)
CCCOc1ccc2nc(NC(=O)OC)[nH]c2c1	29.8%
COc1cc(/C=C/C(=O)c2ccc(O)c(CN3CCN(c4cc5c(cc4F)c(=O)c(C(=O)O)cn5C4CC4)CC3)c2)cc(OC)c1OC	38.1%
C=CCSSc1ncnc2c1ncn2C1OC(CO)C(O)C1O (centres undefined)	47.9%
COc1cc2nc(N3CCCC3)nc(NCc3ccccc3)c2cc1OC	73.7%
CC[C@H]1OC(=O)[C@H](C)[C@@H](O[C@H]2C[C@@](C)(OC)[C@@H](O)[C@H](C)O2)[C@H](C)[C@@H](O[C@@H]2O[C@H](C)C[C@H](N(C)C)[C@H]2O)[C@](C)(O)C[C@H](C)CN(C)[C@H](C)[C@@H](O)[C@]1(C)O	-29.8% (active)
CSc1nc(NCCN2CCOCC2)c(C#N)c(-c2cccc([N+](=O)[O-])c2)n1	97.9%
CC(C)c1c(C(=O)c2ccccc2)c(-c2ccccc2)c(-c2ccc(F)cc2)n1CC[C@@H](O)C[C@@H](O)CC(=O)O	17.1%
N#CCCN=Nc1c(O)[nH]c2ccc([N+](=O)[O-])cc12	103%
CC[C@@H]1O[C@H](O[C@@H](c2cnc[nH]2)[C@H](NC(=O)c2nc([C@H](CC(N)=O)NC[C@@H](N)C(N)=O)nc(N)c2C)C(=O)N[C@H](C)[C@H](O)[C@H](C)C(=O)N[C@@H](C(=O)NCCc2nc(-c3nc(C(=O)NCCCCN=C(N)N)cs3)cs2)[C@@H](C)O)[C@H](O[C@@H]2O[C@H](CO)[C@H](O)[C@H](OC(N)=O)[C@@H]2O)[C@H](C)[C@@H]1C	38.8%
COc1cc2nc(N3CCCC3)nc(Nc3ccccc3)c2cc1OC	-24.2% (active)
Nc1nc2ncc(CCNc3ccc(C(=O)O)cc3)nc2c(=O)[nH]1	117%
CCCN1CCN(c2ccc3nc(-c4ccc5nc(-c6ccc(OCC)cc6)[nH]c5c4)[nH]c3c2)CC1	70.4%

Structure (SMILES)	growth
COc1ccc(Nc2nc(SC)nc(-c3cccc([N+](=O)[O-])c3)c2C#N)cc1	42.1%
O=C1CC(=NCC(=O)n2c(-c3ccccc3)nc3ccccc32)NN1	103%
CC(C)(O)c1cn(CCCCN2C(=O)C(=O)c3ccccc32)nn1	99.6%
CCCCCCCCCCCCC[N+](C)(C)Cc1ccccc1	-31.4% (active)
COc1ccc(/C=C/C(=O)c2ccc(O)c(CN3CCN(c4cc5c(cc4F)c(=O)c(C(=O)O)cn5C4CC4)CC3)c2)cc1	35.4%
O=S(=O)(Nc1ccc(OC(F)F)cc1)c1ccc(-c2cnc(C3CC3)o2)cc1	75.5%
N#C/C(=C\c1ccc(-c2cc(C(F)(F)F)ccc2Cl)o1)c1nc(-c2ccco2)cs1	103%
O=C(O)c1ccc(N=CC(=O)c2ccc(-c3ccccc3)cc2)cc1	88.9%
COc1cccc(-c2nn(C(C)(C)C)cc2-c2ccnc(NCCCNS(=O)(=O)c3ccc(C)cc3)c2)c1	103%
CC(C)n1c(/C=C/[C@@H](O)C[C@@H](O)CC(=O)O)c(-c2ccc(F)cc2)c2ccccc21	55.1%
N#Cc1c(-c2ccc(Cl)cc2)nc(N/N=C/c2cccc(Br)c2)nc1N1CCOCC1	82.1%
COc1ccc(-c2nc3ccc(-c4nc5ccc(N6CCN(c7ccncc7)CC6)cc5[nH]4)cc3[nH]2)cc1OC	44.1%
CSc1nc(NCc2ccccc2)c(C#N)c(-c2cccc([N+](=O)[O-])c2)n1	92%
O=C(/C=C/c1cccc(Cl)c1)c1ccc(O)c(CN2CCN(c3cc4c(cc3F)c(=O)c(C(=O)O)cn4C3CC3)CC2)c1	41.3%
CC1(C)CC[C@]2(C(=O)Nc3ccccn3)CC[C@]3(C)C(=CC[C@@H]4[C@@]5(C)C/C(=C/c6cccnc6)C(=O)C(C)(C)[C@@H]5CC[C@]43C)[C@H]2C1	63.4%
COC(=O)[C@]12CCC(C)(C)C[C@H]1[C@H]1C(=O)C[C@@H]3[C@@]4(C)c5c([nH]c6ccccc6c5=O)C(C)(C)[C@@H]4CC[C@@]3(C)[C@]1(C)CC2	87.1%
CC1=CC(=NN=c2cc(C)n([O-])c(C)c2)C=C(C)[N+]1=O	98.8%
CCC(=O)c1ccc(Cl)s1	103%
Cn1c(=O)c2c(nc3n(-c4ccc(Cl)cc4Cl)c(Sc4nc(-c5ccccc5)c(C#N)c(=O)[nH]4)cn23)n(C)c1=O	11.5%
